Measured values as given in PubChem BioAssay.
Unmarked numbers belong to inactive results. For part of these data: Results with a measured potency or affinity are listed apart. The source made the active and inactive calls. Unless noted, how the calls were made is not given here.

What was measured:
[1] = antimalarial activity against Dd2 strain (AID 2302;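 active means growth inhibition above 50% at the single 2 µM test dose, taken to imply half-maximal potency below 2 µM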;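 further: 0% = DMSO untreated growth and 100% = chloroquine plus artemisinin killed control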); details: P. falciparum Dd2 in RBCs, LDH growth readout, 72 h; at 2 µM; hits give high values
[2] = human hepatoma cell viability loss – ATP luminescence, cytotoxicity control for P. falciparum antimalarial project, primary screen (AID 2303;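 active means inhibition above 50%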;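 further: 0% = DMSO wells and 100% = digitonin-killed cells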); details: HepG2 viability, 24-48 h, at 10 µM, hits give high values
[3] = target: L-lactate dehydrogenase (Plasmodium falciparum (isolate CDC / Honduras)) (UniProt Q27743); experiment: PfLDH activity inhibition – cell lysate, 3D7 strain, counter-screen for P. falciparum growth inhibition project (AID 2304);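 further: 0% = vehicle and 100% = reference inhibitor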; details: P. falciparum 3D7 crude extract, LDH APAD/NBT absorbance; at 2 µM; hits give high values
[4] = inhibition of 3D7 malaria parasite growth – strain 3D7 (AID 2306);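 further: 0% = DMSO wells and 100% = chloroquine plus artemisinin control wells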; details: P. falciparum 3D7 erythrocytic growth, LDH absorbance, 72 h; at 2 µM; hits give high values
[5] = target: Calcium-dependent protein kinase 1 (Plasmodium falciparum (isolate 3D7)) (UniProt P62344); experiment: PfCDPK1 kinase inhibitors, biochemical, TCAMS library (AID 1159585; cut-off not given, nearly all actives have IC50 up to about 0.98 µM;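 further: inhibitors leave more ATP so luminescence rises with inhibition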); details: recombinant PfCDPK1, Kinase-Glo ATP depletion luminescence
[6] = target: Plasmodium falciparum protein kinase 6 (PK6, PF3D7_1337100) (UniProt Q8IDW1); experiment: PfPK6 kinase inhibitors, biochemical, TCAMS library (AID 1159586); details: recombinant PfPK6, Kinase-Glo ATP depletion luminescence
[7] = target: Protein kinase 7 (PK7), Plasmodium falciparum 3D7 (PF3D7_0213400) (UniProt Q7YTF7); experiment: inhibition of Plasmodium PK7 catalytic activity – biochemical, TCAMS antimalarial set, Kinase-Glo luminescence (AID 1159587); details: recombinant PfPK7, Kinase-Glo ATP depletion luminescence
[8] = target: Calcium-dependent protein kinase 4 (Plasmodium falciparum (isolate 3D7)) (UniProt Q8IBS5); experiment: PfCDPK4 kinase inhibitors, biochemical, TCAMS library (AID 1159588; cut-off not given, nearly all actives have IC50 up to about 0.91 µM); details: recombinant PfCDPK4, Kinase-Glo ATP depletion luminescence
Calcium-dependent protein kinase 4 (Plasmodium falciparum (isolate 3D7)), sequence (Q8IBS5 whole entry, looked up): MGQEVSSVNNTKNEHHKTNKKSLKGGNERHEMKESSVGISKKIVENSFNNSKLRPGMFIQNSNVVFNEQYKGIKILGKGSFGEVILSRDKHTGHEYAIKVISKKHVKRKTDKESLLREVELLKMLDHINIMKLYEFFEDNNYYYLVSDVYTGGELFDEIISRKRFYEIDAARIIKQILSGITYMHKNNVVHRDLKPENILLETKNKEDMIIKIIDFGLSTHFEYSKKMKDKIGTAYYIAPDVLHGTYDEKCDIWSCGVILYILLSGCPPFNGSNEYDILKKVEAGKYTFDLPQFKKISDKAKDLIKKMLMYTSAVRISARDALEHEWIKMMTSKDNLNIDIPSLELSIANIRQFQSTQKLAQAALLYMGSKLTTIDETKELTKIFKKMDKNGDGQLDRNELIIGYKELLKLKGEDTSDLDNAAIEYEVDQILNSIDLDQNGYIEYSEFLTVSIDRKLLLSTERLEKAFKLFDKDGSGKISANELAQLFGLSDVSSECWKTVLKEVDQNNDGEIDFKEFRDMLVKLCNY

Plasmodium falciparum protein kinase 6 (PK6, PF3D7_1337100), sequence (Q8IDW1 1-305): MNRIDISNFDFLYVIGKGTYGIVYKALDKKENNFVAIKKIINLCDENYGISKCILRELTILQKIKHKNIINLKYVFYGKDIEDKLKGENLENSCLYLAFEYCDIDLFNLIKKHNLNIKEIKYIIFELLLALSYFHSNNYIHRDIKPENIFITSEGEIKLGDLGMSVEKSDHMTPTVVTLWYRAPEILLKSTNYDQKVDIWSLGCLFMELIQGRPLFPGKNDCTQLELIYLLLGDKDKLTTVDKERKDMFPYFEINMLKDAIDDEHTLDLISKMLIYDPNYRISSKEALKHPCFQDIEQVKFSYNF
Protein kinase 7 (PK7), Plasmodium falciparum 3D7 (PF3D7_0213400), sequence (Q7YTF7 1-343): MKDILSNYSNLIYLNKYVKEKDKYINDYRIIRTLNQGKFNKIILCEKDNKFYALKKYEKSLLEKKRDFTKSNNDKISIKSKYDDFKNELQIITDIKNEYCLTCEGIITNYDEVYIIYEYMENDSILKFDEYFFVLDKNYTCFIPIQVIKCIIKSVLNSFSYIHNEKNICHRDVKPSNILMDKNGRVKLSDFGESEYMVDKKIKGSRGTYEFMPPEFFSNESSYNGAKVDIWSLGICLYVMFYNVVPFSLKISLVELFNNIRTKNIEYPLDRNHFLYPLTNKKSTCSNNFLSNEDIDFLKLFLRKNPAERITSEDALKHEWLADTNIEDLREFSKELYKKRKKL
L-lactate dehydrogenase (Plasmodium falciparum (isolate CDC / Honduras)), sequence (Q27743 whole entry, looked up): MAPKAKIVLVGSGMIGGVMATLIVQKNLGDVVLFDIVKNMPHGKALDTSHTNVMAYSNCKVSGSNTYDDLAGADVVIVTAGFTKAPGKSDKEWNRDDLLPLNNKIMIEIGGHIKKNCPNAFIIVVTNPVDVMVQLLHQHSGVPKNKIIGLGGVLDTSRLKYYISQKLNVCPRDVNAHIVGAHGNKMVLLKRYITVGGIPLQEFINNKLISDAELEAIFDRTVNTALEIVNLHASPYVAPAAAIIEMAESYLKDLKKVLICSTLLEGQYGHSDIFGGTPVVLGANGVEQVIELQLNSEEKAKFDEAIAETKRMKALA
Calcium-dependent protein kinase 1 (Plasmodium falciparum (isolate 3D7)), sequence (P62344 whole entry, looked up): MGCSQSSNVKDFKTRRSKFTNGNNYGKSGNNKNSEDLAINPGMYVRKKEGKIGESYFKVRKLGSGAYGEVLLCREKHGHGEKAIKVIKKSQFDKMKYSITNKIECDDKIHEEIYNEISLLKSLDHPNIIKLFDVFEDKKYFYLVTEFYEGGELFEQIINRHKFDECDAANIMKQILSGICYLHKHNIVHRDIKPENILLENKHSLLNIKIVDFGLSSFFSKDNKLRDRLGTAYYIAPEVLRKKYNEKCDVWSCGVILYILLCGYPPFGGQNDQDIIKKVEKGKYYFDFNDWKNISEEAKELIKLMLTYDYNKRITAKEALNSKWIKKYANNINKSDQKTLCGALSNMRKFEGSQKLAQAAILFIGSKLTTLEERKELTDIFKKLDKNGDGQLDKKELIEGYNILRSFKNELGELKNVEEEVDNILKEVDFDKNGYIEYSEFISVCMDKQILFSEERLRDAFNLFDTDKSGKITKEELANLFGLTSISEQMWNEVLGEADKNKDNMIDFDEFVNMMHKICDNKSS

| Compound | growth inhibition [1] | inhibition [2] | inhibition [3] | growth inhibition [4] | outcome [5] | outcome [6] | outcome [7] | outcome [8] |
| --- | --- | --- | --- | --- | --- | --- | --- | --- |
| O=C(c1cc(-c2cccs2)[nH]n1)N1CCN(S(=O)(=O)c2ccc(Cl)cc2)CC1 | 95% (active) | -1% | 3% | 96% (active) | inactive | inactive | inactive | inactive |
| COc1ccc(NC(=O)/C=C/c2ccccc2Cl)cc1OCCN1CCC(NC2CC2)CC1 | 66% (active) | 23% | 3% | 101% (active) | inactive | inactive | inactive | inactive |
| O=C(Nc1cccc(-c2ccc(-c3nc4ccccc4[nH]3)cc2)c1)c1csnn1 | 21% | 31% | 0% | 91% (active) | inactive | inactive | inactive | inactive |
| COc1ccc2c(c1)CC(C)(C)NC2CCCCCCCCC1NC(C)(C)Cc2cc(OC)ccc21 (stereo not drawn) | 62% (active) | 42% | 0% | 98% (active) | inactive | inactive | inactive | inactive |
| CC(C)NCc1ccc(-c2cccc(NC(=O)c3ccc(Cl)cc3)c2)cc1 | 82% (active) | 20% | -7% | 100% (active) | inactive | inactive | inactive | inactive |
| O=C(/C=C/c1ccc(Cl)c(Cl)c1)NCCCCCN1CCC(NC(=O)Nc2ccc(Cl)cc2Cl)CC1 | 33% | 96% (active) | -2% | 91% (active) | inactive | inactive | inactive | inactive |
| O=C(/C=C/c1ccccc1Cl)Nc1ccc(Br)c(OCCN2CCN(CCN3CCCC3)CC2)c1 | 89% (active) | 26% | -7% | 99% (active) | inactive | inactive | inactive | inactive |
| Cc1cc(NN=Cc2ccccc2)c2cc(C(F)(F)F)ccc2n1 | 97% (active) | 30% | -6% | 101% (active) | inactive | inactive | inactive | inactive |
| CN(C)CCN(Cc1ccccc1)c1ccc([N+](=O)[O-])cc1C(F)(F)F | 89% (active) | 40% | -8% | 96% (active) | inactive | inactive | inactive | inactive |
| COc1cc2nc(SCCCC#N)n(C3CCCCCC3)c(=N)c2cc1OC | 9% | 0% | 0% | 89% (active) | inactive | inactive | inactive | inactive |
| COc1cc(Cc2cnc(N)nc2N)cc(OC)c1OCCCCCN1C(=O)c2ccccc2C1=O | 4% | 5% | 3% | 97% (active) | inactive | inactive | inactive | inactive |
| Cc1nc(N)nc(N)c1-c1cc(Cl)c(N)c(Cl)c1 | 2% | 62% (active) | 6% | 94% (active) | inactive | inactive | inactive | inactive |
| COc1cccc(-c2ccc(C(=O)NCC3CCCN(Cc4cccc(C(F)(F)F)c4)C3)s2)c1 (stereo not drawn) | 18% | 10% | 0% | 85% (active) | inactive | inactive | inactive | inactive |
| O=S(=O)(c1cccc(F)c1)c1ccc(Nc2ncnc3cc(Br)sc23)cc1Cl | 11% | 20% | -2% | 86% (active) | inactive | inactive | inactive | inactive |
| CCCNCc1ccc(-c2ccc(CN(CCOC)C(=O)CC3CCCC3=O)cc2)nc1 (stereo not drawn) | 9% | 5% | 3% | 93% (active) | inactive | inactive | inactive | inactive |
| Nc1c2ccccc2nc2ccc(-c3ccccc3)cc12 | 99% (active) | 100% (active) | 2% | 101% (active) | inactive | inactive | inactive | inactive |
| CCOC(=O)c1ccc(N2CCN(CCCNC(=O)/C(=C/C=C/c3cc4cc(Cl)c(Cl)cc4[nH]3)OC)CC2)cc1 | 72% (active) | 39% | 4% | 93% (active) | inactive | inactive | inactive | inactive |
| CCOc1cc(Br)c(C(C)NC(=O)c2cccc(OC)c2)cc1OCC (stereo not drawn) | 37% | -1% | 3% | 90% (active) | inactive | inactive | inactive | inactive |
| Cc1cccc2[nH]c(-c3ccc(-c4cccc(NC(=O)NCc5ccc(F)cc5)c4)cc3)nc12 | 100% (active) | 82% (active) | -1% | 101% (active) | inactive | inactive | inactive | inactive |
| CCCc1ccc(S(=O)(=O)NC2CCN(c3ccnc(Nc4ccc(F)cc4)n3)C2)cc1 (stereo not drawn) | 56% (active) | 40% | -6% | 95% (active) | inactive | inactive | inactive | inactive |
| CCOC(=O)CNC(=O)N1CCN(C(=O)NCC(=O)OCC)CC1 | 0% | -9% | -2% | 93% (active) | inactive | inactive | inactive | inactive |
